# PubChem BioAssay (NCI)
# Compounds without any hit were thinned out: in the full panel of roughly 83,000, 20% have a hit.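 Percent growth is the endpoint: 0 to 100 indicates growth inhibition (40 means 60% inhibition), 0 means no net growth, and negative values indicate cell death.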 The source made the active and inactive calls. How the source made its calls: active means growth percent below 10; inactive means the rest.
# Tested on: MDA-MB-468 breast
# Experiment: NCI-60 one-dose screen, 48 h (100 = growth as untreated, 0 = no growth, -100 = all killed)
# Details: 10 µM unless noted
row,Structure (SMILES),growth
1,ClCC(Cl)C1CCC(Cl)C(Cl)C1 (configuration not stated),114% (inactive)
2,O=CN1N=C(c2ccc(F)cc2)CC1c1cccc(Nc2ccnc3cc(C(F)(F)F)ccc23)c1 (configuration not stated),29.2% (inactive)
3,O=C(/C=C/c1cccc(O)c1)c1ccccc1O,85% (inactive)
4,CC[C@]1(O)C[C@@H]2CN(CCc3c([nH]c4ccccc34)[C@@](C(=O)OC)(c3cc4c(cc3OC)N(C)[C@H]3[C@@](O)(C(=O)OC)[C@H](OC(=O)CCCBr)[C@]5(CC)C=CCN6CC[C@]43[C@@H]65)C2)C1,31.8% (inactive)
5,CCCCCCN(CCCCCC)CCCNc1nccc2ccccc12,-6.34% (active)
6,C#CCOc1cccc(Nc2ncnc3ccc(NC(=O)C=C)cc23)c1,-25.7% (active)
7,COc1cccc(/C=C2\Cc3ccccc3C2=O)c1,99.6% (inactive)
8,COC(=O)Nc1nc2ccc(C(=O)c3ccc(N(C)C4COC4)cc3)cc2[nH]1,-8.89% (active)
9,O=C(Cc1ccc(F)c(Cl)c1)Nc1cc(C2(C(F)(F)F)CC2)nn1Cc1ccccc1,23.9% (inactive)
10,COc1ccc2nc3nc4ccc[nH]c4cc3c2c1,-36.6% (active)
11,C=C(C)[C@@H]1CC[C@]2(C(=O)OCCOCCOCC[P+](c3ccccc3)(c3ccccc3)c3ccccc3)CC[C@]3(C)[C@H](CC[C@@H]4[C@@]5(C)CC[C@H](OC(C)=O)C(C)(C)[C@@H]5CC[C@]43C)[C@@H]12,-76.5% (active)
12,COc1ccc(C2=NN(C(C)=O)C(c3cn(Cc4ccc(Cl)cc4)c4ccccc34)C2)cc1 (configuration not stated),69.2% (inactive)
13,Cc1cc(C)c(-c2c(O)c(Br)c(-c3c(C)cc(C)c(Br)c3C)c(O)c2Br)c(C)c1Br,48.9% (inactive)
14,O=C(/C=C/c1ccccc1)C(Br)C(Br)c1ccccc1 (configuration not stated),-38.1% (active)
15,N[C@@H]1CCCN(c2c(/C=C3\SC(=O)NC3=O)cccc2-c2ccccc2)C1,55.8% (inactive)
16,O=C1CC[C@@H]2CCCC[C@@H]2C1,125% (inactive)
17,COc1nc2ccccc2s1,113% (inactive)
18,CCc1cccc(C)c1NC(=O)c1sc2nc3c(cc2c1N)C(=O)CCC3,32.5% (inactive)
19,C/C(=C\c1cc(Cl)ccc1OCC(=O)O)[N+](=O)[O-],112% (inactive)

row,Structure (SMILES),growth
1,O=S(=O)(Nc1ccc(Br)c(Cl)c1)c1ccc(-c2cnc(C3CC3)o2)cc1,-23.9% (active)
2,COC(=O)[C@]12CCC(C)(C)C[C@H]1[C@H]1/C(=N/OCCc3nn[nH]n3)C[C@@H]3[C@@]4(C)CC[C@H](OC(C)=O)C(C)(C)[C@@H]4CC[C@@]3(C)[C@]1(C)CC2,17.3% (inactive)
3,COc1cccc(-c2nc3sccn3c2-c2ccnc(NCCNS(=O)(=O)c3ccc(C(F)(F)F)cc3)c2)c1,41.7% (inactive)
4,Cc1ccc(SCN2CCN(c3cccc(Cl)c3)CC2)cc1,115% (inactive)
5,CCOC(=O)C(C)(c1ccccc1)c1ccccc1,109% (inactive)
6,COc1ccc(-c2cc(=O)[nH]c3c(OC)c4ccccc4c(OC)c23)cc1,-0.192% (active)
7,O=C(O)c1ccc2c(c1Sc1ccccc1)C(=O)c1ccccc1C2=O,97.9% (inactive)
8,COc1cc(/C=C2\CN(S(=O)(=O)c3ccccc3)C/C(=C\c3cc(CN4CCCC4)c(O)c(OC)c3)C2=O)cc(CN2CCCC2)c1O,-32.1% (active)
9,Cn1ccnc1C(=O)/C=C/c1ccc(C(=O)Nc2ccc(Cl)cc2)cc1,12.1% (inactive)
10,O=C(O)c1ccc(-c2ccc(/C=N/Nc3nc(Nc4ccccc4)nc(N4CCCCC4)n3)o2)cc1,92.1% (inactive)
11,CCCCCCCC12Cc3ccccc3C1=Nc1c(c3ccccc3n1C)C2=O (configuration not stated),97.3% (inactive)
12,COc1c(N2CC3CCCNC3C2)c(F)cc2c(=O)c(C(=O)N/N=C/c3ccc(F)cc3)cn(C3CC3)c12 (configuration not stated),84.4% (inactive)
13,COc1cc2cc(Oc3ccc(NC(=O)c4ccccc4)cc3)c(C)nc2cc1OC,98.4% (inactive)
14,COc1ccc(CCn2cncc2-c2c[nH]c3ccccc23)cc1,94.5% (inactive)
15,COC(=O)c1c(C)nc(C)c2c1C(=O)C=C(NCc1ccccc1)C2=O,53.9% (inactive)
16,COc1ccc(C2CC(c3cccc(Nc4ccnc5cc(Cl)ccc45)c3)=NN2C=O)cc1 (configuration not stated),7.85% (active)
17,COc1ccc(-c2nnc(-c3ccc4c(c3)nc(-c3ccncc3)n4C3CCCCC3)o2)cc1,75.2% (inactive)
18,N#Cc1ccc(O)c(C2=NCC(Cc3ccccc3)O2)c1 (configuration not stated),33.5% (inactive)
